Measured values from PubChem BioAssay AID2653 (National Center for Advancing Translational Sciences (NCATS), 2010).
Records with an inconclusive call do not appear. Values without a mark were called inactive. Calls come from the whole dose curve; as a rule, active = well fitted curve in the direction sought with a large enough effect; inconclusive = small, poorly fitted or top-dose-only effect, or another doubt; inactive = no such curve, though single readings can be large or run the other way.

experiment: Secondary Assay for Activators of Human Pyruvate Kinase M2 isoform - Cell Titer Glo Cytotoxicity for Probe SAR; conditions: HeLa viability, CellTiter-Glo ATP luminescence, 24 h; series mostly up to 58.2 µM; activity change, negative = cytotoxicity: at the top concentration; note: % of control where 0% means no effect
Description: NIH Chemical Genomics Center [NCGC]
Matthew G. Vander Heiden, M.D., Ph.D. [Harvard Medical School, 77 Avenue Louis Pasteur, Boston, MA 02115]
We have identified a series of activators of the M2 isoform of human pyruvate kinase. The assay described here examines the cytotoxicity of these compounds by measuring the total ATP content of Hela cells after 24 hrs of exposure to compound.
500 Hela cells/ 4ul in media (DMEM with high glucose, 10% FBS, 1x Pen Strep, 1x NEAA) were dispensed into a white solid 1536-microwell plate with a Thermo Multidrop. The plates were incubated at 37 degrees Celsius for 24 hours. The cells were then treated with compounds using the Kalypsys pin tool, delivering 23 nl of test compounds and the control doxorubicin. The plates were then incubated for an additional 24 hours at 37 degrees C after which 4 ul of Promega Cell-Titer Glo was dispensed using the Thermo Multidrop. The plates were incubated at room temperature for 10 min before reading luminescence on the Perkin Elmer ViewLux with images collected with 2x binning and a 5 sec exposure time.

SMILES	activity change, negative = cytotoxicity
O=C1c2ccccc2C(=O)N1c1cccc(Cl)c1	-21.7%
Cc1c(Cl)cccc1NS(=O)(=O)c1cc2c(cc1F)NC(=O)CC2	-12.4%
O=C1c2ccccc2C(=O)N1c1cnc2ccccc2c1	0.801%
O=C1CCc2cc(S(=O)(=O)Nc3cccc(Cl)c3)ccc2N1	-11.9%
O=C1c2ccccc2C(=O)N1c1ccc(Cl)cc1	-19.6%
Cc1ccc(NS(=O)(=O)c2ccc(-c3ccccc3)cc2)cc1C	1.34%
O=C1c2ccccc2C(=O)N1c1cccc2ncccc12	-7.26%
N#Cc1ccc(NS(=O)(=O)c2ccc3c(c2)CCC(=O)N3)cc1	0.329%
Cc1ccc(NS(=O)(=O)c2cc3c(cc2-c2ccsc2)NC(=O)CO3)cc1C	-16.1%
O=S1(=O)N=C(Oc2ccccc2)c2ccccc21	-0.226% [at 82.8 µM]
CCNc1cccc(S(=O)(=O)N2CCCN(S(=O)(=O)c3ccc4c(c3)OCCO4)CC2)c1	-20.9%
Cc1ccc(Nc2c(-c3ccc(C)s3)nc3ccccn23)cc1	-13.6%
O=C1CCc2cc(S(=O)(=O)Nc3ccc(-c4ccccc4)cc3)ccc2N1	-9.66%
O=C1c2ccccc2C(=O)N1c1nccs1	-15.3%
COc1ccc(NS(=O)(=O)c2ccc3c(c2)CCC(=O)N3)cc1	-24.1%
COc1ccccc1OC1=NS(=O)(=O)c2ccccc21	7.83%
O=C1c2ccccc2C(=O)N1Cc1ccncc1	-13.8%
O=C1c2ccccc2C(=O)N1c1cncc2ccccc12	-5.97%
O=C1c2ccccc2C(=O)N1c1ccc2ccccc2n1	-23.5%
Cc1ccc(NS(=O)(=O)c2ccc3c(c2)CCC(=O)N3)cc1C	-10.7%

SMILES	activity change, negative = cytotoxicity
Cc1cccc(NS(=O)(=O)c2ccc3c(c2)CCC(=O)N3)c1	-19.5%
CNc1cccc(S(=O)(=O)N2CCN(S(=O)(=O)c3ccc4c(c3)OCCO4)CC2)c1	-2.61%
Cc1ccc(Nc2c(-c3ccc(C)o3)nc3ccccn23)cc1	-18.4%
CC(=O)N1CCCc2cc(S(=O)(=O)Nc3ccc(C)c(C)c3)ccc21	-8.97%
Cc1ccc(NS(=O)(=O)c2cc3c(cc2-c2cn[nH]c2)NC(=O)CO3)cc1C	-2.65%
O=C1CCc2cc(Cl)c(S(=O)(=O)Nc3ccc(Cl)c(Cl)c3)cc2N1	-23.4%
Cc1ccc(NS(=O)(=O)c2ccc(Cl)cc2)cc1C	-4.87%
Cc1ccc(NS(=O)(=O)c2ccc3c(c2)CCC(C)(C)O3)cc1C	-9.19%
COc1cc(F)c(S(=O)(=O)N2CCCN(S(=O)(=O)c3cccc(N)c3)CC2)c(F)c1	-9.41%
O=C1CCc2cc(S(=O)(=O)Nc3cccc(C(F)(F)F)c3)ccc2N1	-44.3%
O=C1CCc2cc(S(=O)(=O)Nc3ccc4c(c3)CCC4)ccc2N1	-21.2%
Cc1cc(NS(=O)(=O)c2ccc3c(c2)CCC(=O)N3)ccc1Cl	-4.72%
Cc1ccc(NS(=O)(=O)c2cccc(Cl)c2)cc1C	1.83%
Cc1ccc(NS(=O)(=O)c2ccc3c(c2)n(C)c(=O)n3C)cc1C	-15.9%
COc1ccc(N2C(=O)c3ccccc3C2=O)cc1	0.623%
CC(=O)N1CCc2cc(S(=O)(=O)Nc3ccc(C)c(C)c3)ccc21	-12.7%
O=C1NS(=O)(=O)c2ccccc21	-2.53%
Cc1ccc(NS(=O)(=O)c2cc3c(cc2/C=C/c2ccccc2)NC(=O)CO3)cc1C	-22.7%
O=C1CCc2cc(S(=O)(=O)Nc3cccc(-c4ccccc4)c3)ccc2N1	-25.3%
Cc1ccc(NS(=O)(=O)c2ccc3c(c2)CCC(=O)N3)cc1F	-1.87%
